The nature of test [1]: qHTS RealTime-Glo MT Cell Viability Assay in HEK293 cells - 16 hour (AID 1224872). Also: top concentration of the series differs between compounds; nearly all actives have a fitted effect of over 50% in size. In a few lines: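 Reads taken at 0, 8, 16, 24, 32 and 40 h from the same wells. HEK293 cells (600/well) carried RealTime-Glo reagents from seeding, with compound added after a 5 h settle at 37 C.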
(Quantitative high-throughput screening tests each substance at several concentrations.)

The nature of test [2]: qHTS RealTime-Glo MT Cell Viability Assay in HepG2 cells - 8 hour (AID 1224873). Also: nearly all actives have a fitted effect of over 55% in size. A digest of the protocol:
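HepG2 cells (600/well) mixed with RealTime-Glo MT reagent, settled 5 h at 37 C/5% CO2 before compound addition. Nonlytic NanoLuc luminescence from viable-cell prosubstrate reduction read repeatedly during 40 h treatment at 37 C.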

Test [3] can be described thus: qHTS RealTime-Glo MT Cell Viability Assay in HEK293 cells - 40 hour (AID 1224874). Also: nearly all actives have a fitted effect of over 50% in size. Also: potency is read from the fitted curve at half-maximal effect. Particulars: RealTime-Glo luminescence; max response: stronger effect = lower value. A digest of the protocol: (§1)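 qHTS format; HEK293 cells with NanoLuc/prosubstrate reagent, 37 C/5% CO2 for 5 h pre-dosing; compounds 23 nL in DMSO; luminescence at each time point reflects viable cells.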
A short description of test [4]: A CellTox Green Cytotoxicity Assay to monitor cytotoxicity in HepG2 cells - 16 hour (AID 1224876). Also: nearly all actives have a fitted effect of over 45% in size. A digest of the protocol: (§2)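 Continuous culture of HepG2 cells with a membrane-impermeant DNA dye; rising fluorescence marks dead cells. Compound exposure lasted up to 40 h at 37 C, with reads every 8 h from 0 h.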
A short description of test [5]: qHTS RealTime-Glo MT Cell Viability Assay in HepG2 cells - 32 hour (AID 1224877). Also: nearly all actives have a fitted effect of over 55% in size. In a few lines: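 HepG2 suspension premixed with RealTime-Glo reagents is plated at 600 cells per well and left 5 h at 37 C/5% CO2. Compounds in DMSO then go in, and bioluminescence reflecting viable cell number is recorded over 40 h.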
Test [6] in a line: A CellTox Green Cytotoxicity Assay to monitor cytotoxicity in HepG2 cells - 24 hour (AID 1224878). Also: nearly all actives have a fitted effect of over 45% in size. In a few lines:
as §2

Test [7] in a line: A CellTox Green Cytotoxicity Assay to monitor cytotoxicity in HepG2 cells - 40 hour (AID 1224879). Also: nearly all actives have a fitted effect of over 40% in size. Also: potency is read from the fitted curve at half-maximal effect. In a few lines:
as §2

Test [8] can be described thus: qHTS RealTime-Glo MT Cell Viability Assay in HEK293 cells - 0 hour (AID 1224880). Also: top concentration of the series differs between compounds; nearly all actives have a fitted effect of over 45% in size. A digest of the protocol:
as §1

The nature of test [9]: A CellTox Green Cytotoxicity Assay to monitor cytotoxicity in HEK293 cells - 32 hour (AID 1224881). Also: nearly all actives have a fitted effect of over 40% in size. Also: potency is read from the fitted curve at half-maximal effect. A digest of the protocol:
(§3)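 Each value comes from one timepoint of a single continuous run in which HEK293 cells with CellTox Green were exposed to compound for up to 40 h at 37 C, dye fluorescence rising with cell death.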

Test [10] is described as follows: A CellTox Green Cytotoxicity Assay to monitor cytotoxicity in HEK293 cells - 24 hour (AID 1224875). Also: series mostly up to about 77 µM; nearly all actives have a fitted effect of over 45% in size. A digest of the protocol:
as §3

Several values for one entry are separate records, joined by “and”; a condition that tells them apart may be missing. Equal values may be shown once. Results filed as inconclusive are left out. Where a structure was tested more than once in an assay, its records may differ in their call. Activity calls are given as the source filed them. Calls follow the shape of the dose curve; as a rule, active = well fitted curve in the direction sought with a large enough effect in the repeat runs; inconclusive = weak or mixed curves; inactive = no such curve, though single readings can be large; an effect the other way counts as inactive or inconclusive.
% is scaled to controls: 0 for no effect and ±100 for the full control effect.

`O=C1CCc2ccccc2O1`: the Potency result in test [1], in [2], in [4], in [5], in test [6] and in test [7] was “inactive” throughout. For the same compound, the Potency entry in test [8] is “inactive”. Moreover, the max response in test [3] was 3.8% (inactive) and -0.872% (inactive). In test [9], the Potency result is “inactive and 21.9 µM (active)”.
For `FC(F)(F)C(Cl)Br` (stereo not drawn), the Potency result in test [1], in test [2], in test [10], in [4], in [5] and in [6] was “inactive” in each case. Besides, the Potency entry in test [7], in test [8] and in [9] was “inactive” throughout. Besides, the max response in [3] was -4.81% (inactive) and 5.64% (inactive).
For the compound `CCCCCCCCCCCCCO`, the Potency entry in test [1], in test [2], in test [10], in test [4], in test [5] and in test [6] was “inactive” each time. Besides, the Potency entry in test [8] and in test [9] was “inactive” each time. Also, the max response in test [3] was 3.82% (inactive) and -0.0255% (inactive).
Turning to `CC[C@]12CCCN3CCc4c(n(c5ccccc45)[C@@](O)(C(=O)OC)C1)[C@@H]32`, the Potency result in test [1], in test [2], in test [10], in [4], in [5] and in [6] was “inactive” each time. In addition, the Potency result in test [7], in test [8] and in test [9] was “inactive” each time. Moreover, in test [3], the max response is -23.5% (inactive).
For the compound `NCCOCCO`, the Potency entry in test [1], in test [2], in [10], in test [4], in [5] and in test [6] was “inactive” in each case. Moreover, the Potency entry in test [7], in test [8] and in test [9] was “inactive” each time. Further, the max response in [3] is 6.45% (inactive) and 5.26% (inactive).
For `[O-]/[N+](=N\O)c1ccccc1`, the Potency entry in test [1], in [2], in test [10], in test [4], in [5] and in test [6] was “inactive” throughout. Further, the Potency result in [7], in test [8] and in test [9] was “inactive” throughout. Moreover, the max response in [3] was 2.42% (inactive) and -11.8% (inactive).
Consider `C=C[Si](OCCOC)(OCCOC)OCCOC`, for which the Potency entry in test [1], in test [2], in [10], in test [4], in [5] and in test [6] was “inactive” each time. The Potency result in [7], in [8] and in [9] was “inactive” in each case. In addition, in test [3], the max response is 5.17% (inactive) and 4.57% (inactive).
`C[C@]12CC[C@@H]3c4ccc(O)cc4CC[C@H]3[C@@H]1CC[C@@H]2O`: the Potency result in [2], in [10], in test [4], in test [5], in test [6] and in test [8] was “inactive” in each case. In [9], the Potency result is “inactive”. In addition, the Potency in [3] was 17.3 µM (active) and 21.9 µM (active); in test [7] it was 34.6 µM (active).
On to `CC(=O)[C@H]1CC[C@H]2[C@@H]3CC=C4C[C@@H](O)CC[C@]4(C)[C@H]3CC[C@]12C`, for which the Potency result in test [1], in [2], in test [10], in test [4], in test [5] and in [6] was “inactive” in each case. The Potency result in [7], in test [8] and in [9] was “inactive” throughout. In test [3], the max response is -23.7% (inactive).
As for `C=C[C@H]1CN2CC[C@H]1C[C@H]2[C@H](O)c1ccnc2ccc(OC)cc12`, the Potency result in test [1], in test [2], in test [10], in test [4], in [5] and in test [6] was “inactive” throughout. In addition, the Potency entry in test [7], in test [8] and in [9] was “inactive” each time. The max response in test [3] is -26.3% (inactive) and -11.8% (inactive).
For `C=C1C[C@H]2[C@@H]3C=C(C)C4=CC(=O)CC[C@]4(C)[C@H]3CC[C@]2(C)[C@@]1(OC(C)=O)C(C)=O`, the Potency result in test [2], in test [10], in [4], in test [5], in test [6] and in test [7] was “inactive” throughout. For the same compound, the Potency entry in [9] was “inactive”.
With `CCCCCCCCCCCCO`, the Potency result in test [1], in test [2], in [10], in test [4], in [5] and in [6] was “inactive” in each case. Further, the Potency entry in test [7], in test [8] and in test [9] was “inactive” throughout. In addition, the max response in [3] was -4.3% (inactive) and -1.21% (inactive).
Consider `CC1(C)O[C@@H]2C[C@H]3[C@@H]4C[C@H](F)C5=CC(=O)C=C[C@]5(C)[C@@]4(F)[C@@H](O)C[C@]3(C)[C@]2(C(=O)CO)O1`, for which the Potency entry in [1], in test [2], in test [10], in [4], in test [5] and in [6] was “inactive” throughout. Further, the Potency result in test [7] and in test [9] was “inactive” throughout. For the same compound, the max response in test [3] was -29.2% (inactive) and -4.18% (inactive).
Consider `O=S1(=O)CCCO1`, for which the Potency entry in test [1], in [2], in test [10], in [4], in test [5] and in [6] was “inactive” each time. The Potency result in test [7], in [8] and in test [9] was “inactive” in each case. For the same compound, the max response in test [3] is 5.89% (inactive) and 10.2% (inactive).
With `COc1ccc(-c2coc3cc(O)cc(O)c3c2=O)cc1`, the Potency entry in [2], in test [10], in test [5], in [8] and in test [9] was “inactive” in each case. Also, the Potency was 49.4 µM (active) in test [3] and 55.4 µM (active) in [7].
Take `C1CN(SSN2CCOCC2)CCO1`: the Potency result in [1], in test [4], in test [5], in test [6], in [7] and in test [8] was “inactive” in each case. For the same compound, in test [3], the max response was -14.4% (inactive). Besides, the Potency in test [9] is 48.5 µM (active) and inactive.
`CCc1cccc2c3c([nH]c12)C(CC)(CC(=O)O)OCC3` (stereo not drawn): the Potency result in [1], in [2], in [10], in test [4], in test [5] and in test [6] was “inactive” in each case. Besides, the Potency result in test [7], in [8] and in test [9] was “inactive” throughout. Also, in test [3], the max response was 0.853% (inactive) and 0.265% (inactive).
As to `Nc1cc([N+](=O)[O-])ccc1C(=O)O`, the Potency result in [1], in test [2], in [10], in [4], in test [5] and in test [6] was “inactive” each time. In addition, the Potency result in [7], in [8] and in [9] was “inactive” each time. In addition, the max response in test [3] is 9.73% (inactive) and 6.1% (inactive).
Consider `C=CCNCC=C`, for which the Potency entry in test [1], in test [2], in test [10], in test [4], in [5] and in test [6] was “inactive” throughout. Besides, the Potency result in test [7], in [8] and in test [9] was “inactive” throughout. Besides, the max response in [3] was 4.5% (inactive) and 4.18% (inactive).
